# 12-LOX inh: blocks human arachidonate 12S-lipoxygenase; P18054; purified 12hLO, xylenol orange hydroperoxide absorbance; Potency, µM (doses to about 108 µM), without a hit: top-dose activity change, negative = inhibition, most hits filed as inhibitors; actives 1.1% (n = 580,000); AID 1671190; also: % is scaled to controls: 0 for no effect and ±100 for the full control effect
# Target sequence (P18054 whole entry, looked up): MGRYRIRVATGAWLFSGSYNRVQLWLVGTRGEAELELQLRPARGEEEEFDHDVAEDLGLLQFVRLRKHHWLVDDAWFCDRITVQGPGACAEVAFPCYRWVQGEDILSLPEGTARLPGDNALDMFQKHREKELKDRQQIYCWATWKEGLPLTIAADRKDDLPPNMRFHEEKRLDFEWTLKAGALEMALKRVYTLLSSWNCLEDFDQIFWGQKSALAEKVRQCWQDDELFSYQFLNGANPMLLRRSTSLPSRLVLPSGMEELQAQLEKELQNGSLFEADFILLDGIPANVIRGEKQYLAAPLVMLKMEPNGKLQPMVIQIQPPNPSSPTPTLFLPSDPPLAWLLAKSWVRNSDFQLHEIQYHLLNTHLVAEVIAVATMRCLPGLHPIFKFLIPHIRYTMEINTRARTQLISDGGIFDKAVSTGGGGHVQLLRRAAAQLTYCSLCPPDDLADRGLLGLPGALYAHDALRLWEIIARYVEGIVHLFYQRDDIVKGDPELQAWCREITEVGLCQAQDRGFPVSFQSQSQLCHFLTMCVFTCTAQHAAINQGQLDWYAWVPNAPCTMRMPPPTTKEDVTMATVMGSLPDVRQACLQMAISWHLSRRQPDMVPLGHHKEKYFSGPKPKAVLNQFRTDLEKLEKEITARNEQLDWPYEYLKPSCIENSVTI
#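 Hydroperoxide product was detected by ferrous iron/xylenol orange as the 573 to 405 nm absorbance ratio. Arachidonic acid at 40 uM (final) was turned over for 30 min at room temperature by 150 nM human 12hLO, pH 7.0 Hepes buffer, after 15 min compound preincubation.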
# MCF10A rereplic: DNA re-replication induction in MCF 10a cells | AID 624296 | MCF 10A DNA re-replication, Hoechst nuclear intensity, 48 h | actives 2.9% (n = 350,000) | Potency, µM (titrated, usually from 46.1 µM), for inactives: at the highest dose activity, positive = re-replication, most hits filed as activators; also: % of control where 0% means no effect; nearly all actives have a fitted effect of over 50% in size
# SW480 rerep: induces DNA re-replication in SW480 colon adenocarcinoma cells | SW480 DNA re-replication, Hoechst DNA content imaging, 48 h | Potency, µM (doses to about 46.1 µM), for inactives: at the highest dose re-replication activation, most hits filed as activators | actives 1.8% (n = 340,000); also: % of control where 0% means no effect; nearly all actives have a fitted effect of over 55% in size
#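 250 cells/well; 23 nL cpd via pin tool; 48 hr, 37 C, 5% CO2; Hoechst 40 min; imager read of total nuclear intensity, ex 405/em 500-530 nm.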
# KB-V1 MDR tox: kills drug-selected multidrug resistant KB-V1 cells | KB-V1 MDR cells viability, CellTiter-Glo, 72 h | Potency, µM (highest dose often 46.1 µM), usual class: cytotoxic | actives 3.4% (n = 400,000); also: % is scaled to controls: 0 for no effect and ±100 for the full control effect; nearly all actives have a fitted effect of over 60% in size
#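 Cytotoxicity toward P-gp-expressing KB-V1 cells was determined as loss of CellTiter-Glo luminescence after 72 h at 37 degrees C. Compounds were tested in quantitative HTS format across a concentration range, with curves fitted to normalized data.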
# PINK1 modulator: changes PINK1 expression; Potency, µM (doses to about 76.6 µM), for inactives: at the highest dose activation (PINK1 increase), hits mostly activators; AID 624263; actives 0.2% (n = 410,000); PINK1 immunofluorescence, high-content cytometry, 24 h; active = well fitted activation curve with a large enough effect; inconclusive = small, poorly fitted or top-dose-only effect; cell line not stated here; also: % of control where 0% means no effect; nearly all actives have a fitted effect of over 65% in size
#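 Compound titrations (5 concentrations, 24 h) on a stable cell line; DMSO and CCCP controls. Endpoint: fixed-cell PINK1 immunofluorescence with mitochondrial, cell and nuclear markers, scanned by microplate cytometer.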
# KB-3-1 cytotox: KB-3-1 parental cell cytotoxicity; KB-3-1 viability, CellTiter-Glo ATP luminescence, 72 h; Potency, µM (top dose mostly 46.1 µM), most hits filed as cytotoxic; actives 1.4% (n = 400,000); also: % is scaled to controls: 0 for no effect and ±100 for the full control effect; nearly all actives have a fitted effect of over 60% in size
#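 Multi-concentration cytotoxicity screen in KB-3-1 cells grown in DMEM lacking phenol red with 10% FBS. After 72 h at 37 °C with compound, ATP-dependent luminescence was recorded.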
# * marks the source's active call; other numbers are inactive results; i = inactive; ? = inconclusive; . = not tested or not shown; ! = a repeat was not active; [ ] = another dose, or the depositor's remark. In the library only some 5.8% were active in any assay of this set; here they are far more common. Unless noted, calls follow the shape of the dose curve; as a rule, active = well fitted curve in the direction sought with a large enough effect; inconclusive = small, poorly fitted or top-dose-only effect, or another doubt; inactive = no such curve, though single readings can be large; an effect the other way counts as inactive or inconclusive. Potency is read from the fitted curve at half-maximal effect.
SMILES,12-LOX inh,MCF10A rereplic,SW480 rerep,KB-V1 MDR tox,PINK1 modulator,KB-3-1 cytotox
Cc1cccc(CSc2nc(-c3cccs3)ccc2C#N)c1,-27.4%,.,.,i,7.0%,i
Cc1cc(C)c(S(=O)(=O)Nc2cnc3ccccc3c2)c(C)c1,15.8µM*!,12.6%,2.7%,14.6µM*,3.3%,i
O=S(=O)(c1ccc2nc(Cc3ccccc3)[nH]c2c1)N1CCOCC1,?,-3.1%,?,i,-1.1%[38.3 µM],i
O=C(CCc1ncc(-c2c(F)cccc2F)o1)N1CCC(OCc2ccccc2)CC1,-5.2%,.,.,.,.,.
CO[C@H]1C(=O)N(C(C)C)[C@H]1C1CCN(Cc2cccc(C#N)c2)CC1,-7.9%,.,.,.,.,.
CCOC(=O)Nc1ccc(NS(=O)(=O)c2ccc(F)cc2C)cc1,25.1µM*,.,.,.,.,.
CCCCN(C)C(=O)Cn1c(C2CC(=O)N(c3cccc(OC)c3)C2)nc2ccccc21 (stereo unspecified),-5.6%,.,.,.,.,.
CC1=NN(C(N)=S)C(=O)C1N=Nc1ccccc1Cl (stereo unspecified),-15.6%,?,8.2µM*,i,4.2%,i
O=C(NNC(=O)C(c1ccccc1)c1ccccc1)c1ccccn1,11.0%,?,4.11µM*,?,-0.8%,?
OC(CN1CCCCCC1)CN(c1ccccc1)c1ccccc1 (stereo unspecified),i,23.3%,18.3%,i,0.0%,?
Cc1cccc2c(C(=O)NCCN3CCOCC3)cc(-c3ccc(Cl)cc3)nc12,-7.0%,.,.,.,.,.
CC(C)(CO)NCC(O)COc1ccc2c(c1)CCC2 (stereo unspecified),15.8%,4.8%,-0.7%,i,0.5%,i
NC(=O)COC(=O)c1cc(-c2ccc(-c3ccccc3)cc2)nc2ccccc12,-1.2%,.,.,.,.,.
Cc1oc2ccc(OS(C)(=O)=O)cc2c1C(=O)OC(C)C,-21.2%,-11.4%,0.6%,13µM*,0.2%,i
COc1ccccc1CNC(=O)C(=O)NCC1CCCN1S(=O)(=O)c1cc(C)ccc1C (stereo unspecified),-16.8%,.,.,i,0.8%,i
CC(C)N1C(=O)[C@@H]2[C@@H](CCN2C(=O)CC(C)(C)CC(=O)O)N(Cc2cccc(F)c2)C1=O,12.6%,.,.,.,.,.
CCOC(=O)c1ccc(N2C(=O)c3n[nH]c(C)c3C2c2ccc(OCC)cc2)cc1 (stereo unspecified),?,.,.,?,7.3%,23.1µM*
COC(=O)c1c(NC(=O)Cn2cnc([N+](=O)[O-])n2)sc2c1CCC(C)C2 (stereo unspecified),?,?,12.9%,16.4µM*,0.8%,i
O=[N+]([O-])c1ccc(C2Nc3cccc4cccc(c34)N2)cc1,39.8µM*,-43.6%,-46.6%,i,11.7%,i
COc1ccc(CC2C(=O)NC(C)C(=O)N(C)C3Cc4ccc(cc4)Oc4cc(ccc4O)CC(C(=O)NC(C)C(=O)NC(C)C(=O)N2C)N(C)C3=O)cc1 (stereo unspecified),-24.2%,?,4.61µM*,i,-7.0%,0.231µM*
COCCNC(=O)CS(=O)(=O)Cc1nc(-c2cccc(OC)c2)oc1C,-1.5%,.,.,.,.,.
COc1ccc(Nc2nc(-c3ccc(C)cc3)nc3ccccc23)c(OC)c1,-15.3%,.,.,i,1.3%,i
O=C1c2[nH]nc(-c3ccccc3O)c2C(c2cccc(Cl)c2)N1Cc1ccco1 (stereo unspecified),-4.2%,7.31µM*,?,14.6µM*,3.4%[38.3 µM],?
O=c1c2ccccc2nc(SCc2cccc(F)c2)n1-c1cccc(S(=O)(=O)N2CCCC2)c1,-11.2%,1.3%,-45.6%,3.26µM*,4.0%,i
COc1cc(C(=O)Nc2ccc(Cl)cc2)nc2ccc(Cl)cc12,-0.7%,.,.,.,.,.
SMILES,12-LOX inh,MCF10A rereplic,SW480 rerep,KB-V1 MDR tox,PINK1 modulator,KB-3-1 cytotox
CCCCN1C=C(C(=O)OC)C(c2ccccc2Cl)C(C(=O)OC)=C1,-9.7%,7.31µM*,?,i,1.2%,i
CC1CCN(C(=O)COC(=O)c2cccc(S(=O)(=O)N(C)c3ccccc3)c2)CC1,192.2%,?,-5.5%,20.6µM*,1.2%,i
COc1ccc(NC(=O)c2ccc3c(c2)c(C)c(C)n3Cc2ccc(F)cc2)cc1,0.0%,.,.,8.2µM*,4.4%,11.6µM*
CN(C)CCCN(C(=O)COc1ccc(Cl)cc1)c1nc2c(F)cccc2s1,39.8µM*!,12.6%,-3.3%,i,1.4%,i
Cc1cccc(OCC(=O)Nc2ccccc2N2CCN(C)CC2)c1,-5.4%,-0.5%,4.7%,?,0.1%,i
Cc1cc(C)c(CNC(=O)c2nc(-c3ccc(CN(C)C)cc3)cc3[nH]ccc23)c(=O)[nH]1,53.1%[176 µM],.,.,.,.,.
Cc1ccc(O)c(C(=O)N(C)Cc2c(F)cccc2Cl)c1,39.8µM*,.,.,.,.,.
Cc1sc2nc(C)n(/N=C/N(C)C)c(=O)c2c1C,0.0%,0.3%,14.6µM*,i,-1.5%,i
CCCCCn1nc(C(=O)Nc2cc(C)cc(C)c2)c2ccccc2c1=O,-11.4%,.,.,.,.,.
COC(=O)c1sc(S(=O)(=O)N2CCCCC2)c(C(=O)OC)c1C,-9.0%,-0.8%,3.5%,?,-2.0%[38.3 µM],i
Cc1ccc(Cn2cccc2/C=N/NC(=S)Nc2ccc(C)cc2)cc1,44.7µM*,?,1.7%,i,4.9%,i
c1ccc(CN2CCN(CCOCCOc3ccc4c(c3)CCC4)CC2)cc1,50.1µM*,?,?,?,-0.8%,?
COc1ccc(NC(=O)COC(=O)c2cc(OC)c(OC)cc2NC(=O)c2ccco2)cc1OC,-2.2%,?,10.3µM*,i,10.4%,i
CC1=CC(=O)C=C/C1=C(/c1ccc(O)cc1C)c1ccccc1S(=O)(=O)O,?,-1.4%,2.8%,i,1.4%,i
COC(=O)c1ccccc1NC1=C/C(=N\S(=O)(=O)c2cccs2)c2ccccc2C1=O,-1.1%,18.4µM*,4.61µM*,18.4µM*!,-1.0%,?
CC(C)(C)C(=O)Oc1ccc2c(c1)O/C(=C\c1cccs1)C2=O,-21.9%,.,.,.,.,.
Cc1ccc(/C=C2\S/C(=N/S(=O)(=O)c3cccs3)NC2=O)cc1,28.2µM*,0.0%,-35.0%,i,2.1%,i
COC(=O)C1(C)COP(=O)(NC23CC4CC(CC(C4)C2)C3)OC1 (stereo unspecified),5.7%,0.2%,-3.2%,18.4µM*,-3.1%,i
COC(=O)[C@@]1(Cc2ccc(F)cc2)[C@H]2c3cc(C(=O)N4CCCC4)n(Cc4ccc(C)c(F)c4F)c3C[C@H]2CN1C(=O)c1ccccc1,-23.0%,.,.,23.1µM*,2.0%,?
O=C(CCc1ncc(-c2c(F)cccc2F)o1)Nc1ccccn1,36.2%,.,.,.,.,.
Cc1ccc2nc(C)c(C(=O)N3CCN(S(=O)(=O)c4ccc(C#N)cc4)CC3)cc2c1,0.9%,.,.,.,.,.
Cc1ccnc2c(O)cccc12,.,.,.,i,.,i
O=C(Nc1ccccc1)c1ccc(Cn2cc(C(F)(F)F)ccc2=O)cc1,0.0%,13.1%,0.7%,14.6µM*,-4.4%[38.3 µM],i
CC1CCN(C(CNC(=O)c2ccccc2SC(F)F)c2cccs2)CC1 (stereo unspecified),31.6µM*,.,.,.,.,.
COc1ccc(NS(=O)(=O)c2cc(NC(=O)c3cc(F)c(F)cc3Cl)ccc2N2CCOCC2)cc1,400.5%,-4.7%,?,i,-0.4%,i

# Compound activity: PubChem, National Center for Advancing Translational Sciences (NCATS)
